Results taken from PubChem BioAssay (NCATS).
Unmarked numbers belong to inactive results. The source made the active and inactive calls. The call rests on the fitted dose curve; in most records, active means well fitted activation curve with a large enough effect; inconclusive means small, poorly fitted or top-dose-only effect; inactive means no such curve, though single readings can be large or run the other way.

target: Parathyroid hormone/parathyroid hormone-related peptide receptor (Homo sapiens) (UniProt Q03431); assay: qHTS for PTHR1 Agonists: Optimization Screen against the NCGC LOPAC library (AID 1347079); details: HEK293 GP2 PTHR1 GloSensor cAMP luminescence, 1 h; series mostly up to 57.1 µM; activation: at the top concentration; on activation: 0% is about no effect
Sequence (Q03431 whole entry, looked up): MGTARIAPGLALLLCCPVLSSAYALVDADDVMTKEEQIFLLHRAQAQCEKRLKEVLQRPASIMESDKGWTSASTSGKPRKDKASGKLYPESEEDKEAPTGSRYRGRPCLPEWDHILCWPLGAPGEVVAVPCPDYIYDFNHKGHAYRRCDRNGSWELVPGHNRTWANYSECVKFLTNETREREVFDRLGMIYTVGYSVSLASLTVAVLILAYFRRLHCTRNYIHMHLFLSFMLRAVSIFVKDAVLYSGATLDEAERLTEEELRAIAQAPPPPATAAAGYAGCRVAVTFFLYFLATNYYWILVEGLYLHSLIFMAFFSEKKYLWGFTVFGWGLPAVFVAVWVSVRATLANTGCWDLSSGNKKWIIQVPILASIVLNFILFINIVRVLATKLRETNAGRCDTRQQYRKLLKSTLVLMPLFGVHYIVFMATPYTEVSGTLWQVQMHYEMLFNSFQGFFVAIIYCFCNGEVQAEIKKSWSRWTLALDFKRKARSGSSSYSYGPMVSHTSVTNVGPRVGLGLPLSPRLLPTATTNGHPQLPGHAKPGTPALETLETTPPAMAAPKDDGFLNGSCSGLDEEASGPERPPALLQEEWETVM
Description: The goal of the proposed studies is to discover new compounds that act as potent agonists on the parathyroid hormone receptor type-1 (PTHR1). The PTHR1 plays critical roles in maintaining blood calcium and phosphate levels, as well as in controlling bone remodeling. PTHR1 agonists could thus be useful for treating diseases such as hypoparathyroidism and osteoporosis. In the former disease, an agonist drug would help maintain normal blood calcium and phosphate levels under conditions of parathyroid hormone deficiency. In the latter disease, an agonist drug would stimulate new bone formation and thus reduce the risk of fracture, under conditions of bone fragility, as occurs in aging. We performed an optimization assay of the quantitative high-throughput screening (qHTS) for the parathyroid hormone receptor type-1 (PTHR1) against the NCGC LOPAC library collection of […] compounds using a unique HEK-293-derived cell line (GP2) that expresses the PTHR1 and a GloSensor cAMP reporter construct. Increase in signal (activation / agonist) is the desired outcome for compounds of interest. NIH Chemical Genomics Center [NCGC] NIH Molecular Libraries Probe Production Centers Network [MLPCN] MLPCN Grant: P01 DK011794 Assay Submitter (PI): Thomas Gardella PhD, Massachusetts General Hospital
Reagents / Controls: M-PTH (1-15) peptide hormone fragments was provided by the assay provider and was used as a control. Column 1 was treated with M-PTH titration (1:2 dilution) beginning with a final concentration of 10uM. Column 2 was treated with M-PTH final concentration of 10uM. Columns 3 and 4 were treated with DMSO only to assess background and noise signal. Assay Steps: Four microLiter of cells suspension was dispensed in a 1536-well assay plate at a final density of 3000 cells/well. The plates were incubated overnight, after which 4uL of 0.5mM of BloTium Luciferin plus 0.5mM IBMX was added. Next, the plate was incubated at 37C for 1hr before 23nL of compound (at various final concentrations from 40uM to 0.32uM) and control were added using a 1536-well array Kalypsys pin-tool. The treated plates were again incubated at 37C for another hour. Luminescence signal was obtained using the PerkinElmer ViewLux plate reader after 15min or room temperature incubation.
Potency means the concentration at half of the fitted maximal effect.

Compared with `COc1ccc(OC)c(C(O)C(C)N)c1` (stereo not given), `CC(N)[C@H](O)c1ccc(O)c(O)c1` (stereo not given in full) is higher in “activation” value: -15.8% for the first, 4.1% for the second.

First: CC(C)(C)c1o[nH]c(=O)c1CC(N)C(=O)O (stereo not given)
Second: Cc1o[nH]c(=O)c1CC(N)C(=O)O (stereo not given)
The “activation” value of the first is lower: -24.7% for the first, 16.9% for the second.

Compared with `Cc1cc([C@@H]2CCCN2C)on1`, `COc1ccc2c(c1)C13CCCCC1C(C2)N(C)CC3` (stereo not given) is higher in “activation” value: -16.5% for the first, 21.2% for the second.

Going from `NC(Cc1ccc(N(CCCl)CCCl)cc1)C(=O)O` (stereo not given) to `CCN(CCCl)Cc1ccccc1Br`, the “activation” value falls from 30.1% to 5.02%.

Going from `CN(N=O)c1ccc(O)c(O)c1` to `NNC(=O)c1ccc(O)cc1`, the “activation” value rises from 15.1% to 35.8%.

Compared with `NC(=O)CI`, `NC(=O)COc1c(F)cc(SCCNS(=O)(=O)c2ccccc2)cc1F` is lower in “activation” value: 21.2% for the first, 14.9% for the second.

Compared with `CCn1cnc2c(Nc3cccc(Cl)c3)nc(N[C@@H]3CCCC[C@@H]3N)nc21`, `CCCn1c(=O)c2[nH]c(C3CCCC3)nc2n(CCCOC(=O)c2ccc(S(=O)(=O)F)cc2)c1=O` is higher in “activation” value: -45.5% for the first, 4.62% for the second.

Going from `Oc1ccc2c3c1O[C@H]1c4oc5ccccc5c4C[C@@]4(O)C(C2)N(CC2CC2)CCC314` (stereo not given in full) to `Oc1ccc2c3c1O[C@H]1c4[nH]c5ccccc5c4C[C@@]4(O)C(C2)N(CC2CC2)CCC314` (stereo not given in full), the “activation” value falls from 10.4% to -23.7%.

Compared with `C[C@H](N)Cc1cccc(C(F)(F)F)c1`, `CC(N)Cc1c[nH]c2ccc(O)cc12` (stereo not given) is higher in “activation” value: -17% for the first, -7.76% for the second.

First: CC(N)Cc1c[nH]c2ccc(OCc3cccs3)cc12 (stereo not given)
Second: COc1ccc(CNC(=O)/C=C/c2ccc3[nH]cc(CCN(C)C)c3c2)cc1
The “activation” value of the first is lower: -12.5% for the first, 11.3% for the second.

Going from `O=C(O)c1cc[c]([Hg][Cl])cc1` to `O=c1c2ccccc2[se]n1-c1ccccc1`, the “activation” value falls from -21.4% to -28%.

First: CN1CCc2cccc(Cl)c2CC1
Second: COc1ccc2c(c1O)-c1cccc3c1[C@@H](C2)N(C)CC3
The “activation” value of the first is higher: 6.67% for the first, -6.98% for the second.

First: CCCN1CCc2cccc3c2[C@H]1Cc1ccc(O)c(O)c1-3
Second: CCCN(CCC)[C@@H]1CCc2cccc(O)c2C1
The “activation” value of the first is lower: -43.8% for the first, 23.2% for the second.

Compared with `C#CCN[C@H](C)Cc1ccccc1`, `C[N+]1(C)CCN(c2ccccc2)CC1` is higher in “activation” value: 0.393% for the first, 5.89% for the second.

First: C[N+](C)(C)CC#CCN1CCCC1=O
Second: O=C1CC[C@@]2(O)C3Cc4ccc(O)c5c4C2(CCN3CC2CC2)[C@H]1O5 (stereo not given in full)
The “activation” value of the first is higher: 42.9% for the first, -20% for the second.

Going from `CCCCCCC(C)(C)c1ccc([C@@H]2C[C@H](O)CC[C@H]2CCCO)c(O)c1` to `CCCCCCCCCCCCCC(=O)O[C@@H]1[C@@H](C)[C@@]2(O)[C@@H](C=C(CO)C[C@@]3(O)C(=O)C(C)=C[C@@H]23)C2C(C)(C)[C@@]21OC(C)=O` (stereo not given in full), the “activation” value falls from -1.4% to -16.6%.

Going from `C=CCN1C[C@@H](C)N([C@H](c2ccc(C(=O)N(CC)CC)cc2)c2cccc(OC)c2)C[C@@H]1C` to `Ic1ccccc1CNC1C2CCN(CC2)C1C(c1ccccc1)c1ccccc1` (stereo not given), the “activation” value falls from -12.9% to -14.7%.

Going from `CC1(C(=O)O)C2CCC(O2)C1(C)C(=O)O` (stereo not given) to `CCNC(=O)[C@H]1O[C@@H](n2cnc3c(N)ncnc32)[C@H](O)[C@@H]1O`, the “activation” value rises from -8.02% to 4.19%.

Compared with `CCCN(CCC)C1Cc2cc(OC)c(OC)cc2C1`, `COc1ccc2c(c1)/C(=C/c1cnc[nH]1)C(=O)N2` is lower in “activation” value: 34.5% for the first, 16.9% for the second.

With `C=CCN(C1=NCCN1)c1c(Cl)cccc1Cl` the “activation” value was -47.8%.

`NCC(CP(=O)(O)O)c1ccc(Cl)cc1` (stereo not given) was tested, and the Potency was 18.9 µM (active).
